Among all 69,000 compounds or so, about 420 (0.61%) showed an effect of 50% or more. The full list was thinned out, with strong results kept by preference.

The assay addresses T1, Histidine--tRNA ligase (Leishmania infantum) (UniProt A4I591).
T1 sequence (whole entry): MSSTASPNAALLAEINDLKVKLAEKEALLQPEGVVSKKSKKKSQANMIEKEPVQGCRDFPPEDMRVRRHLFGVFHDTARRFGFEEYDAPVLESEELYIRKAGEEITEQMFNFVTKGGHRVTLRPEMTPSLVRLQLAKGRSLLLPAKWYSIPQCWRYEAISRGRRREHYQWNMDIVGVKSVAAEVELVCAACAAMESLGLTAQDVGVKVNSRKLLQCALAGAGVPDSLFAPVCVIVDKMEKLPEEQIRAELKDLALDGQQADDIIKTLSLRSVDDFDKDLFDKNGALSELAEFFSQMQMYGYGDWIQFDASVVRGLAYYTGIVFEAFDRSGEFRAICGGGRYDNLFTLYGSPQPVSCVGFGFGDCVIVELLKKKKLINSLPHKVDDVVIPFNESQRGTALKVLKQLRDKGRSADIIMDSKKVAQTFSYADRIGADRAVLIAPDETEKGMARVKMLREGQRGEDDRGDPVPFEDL
The assay can be described thus: Leishmania infantum Histidine tRNA synthetase (LdHisRS). The following applies: 30 µM. The assay is classed as functional. Further details: scale not given: in the data most compounds retested in dose-response had high values.
On to `Cn1cc(-c2c(C#N)c(N)nc3c2CCc2[nH]ccc2-3)cn1`, for which the Percent Effect was found to be 97.4%.

In the case of `CN(C)S(=O)(=O)N1C[C@H]2C[C@H](C(=O)NCc3ccccc3)[C@@H](C1)O2`, the Percent Effect came out at 3.64%.

Consider `Cc1ccsc1C(=O)Nc1cnn(CC(=O)NC2CCCC2)c1`, for which the Percent Effect stood at 3.23%. Then `CS(=O)(=O)N[C@@H]1CN(C(=O)c2ccccn2)C[C@@H]2CCCO[C@@H]21`, with 15.6%; and `Cn1cc(Br)cc(NC(=O)Cc2cccs2)c1=O`, with 34%; and `COCc1nc2cc(NCc3nc(C)cs3)ccc2o1`, with 106%.

Turning to `Cc1n[nH]c(C)c1-c1cc(-c2ccc[nH]2)nc(N)c1C#N`, the Percent Effect is 27.5%.

For `CN(CCCc1ccccc1)C(=O)c1ccccc1NCC(=O)O`, the Percent Effect was 16.9%. In the case of `COC(=O)c1ccc(OC)c(Cn2cc(Br)cn2)c1`, the Percent Effect came to 1.12%. Then `Cn1nc2c(cc1=O)CN(Cc1nnc(-c3ccco3)o1)CC2`, with 76.6%.

For the compound `COCC(=O)N1CCC2(CC1)NC(=O)[C@H]1CN(C(=O)N(C)C)C[C@H]12`, the Percent Effect came out at 25.2%.

As for `O=C(c1cc(-c2ccco2)cs1)N1CCOCC1`, the Percent Effect turned out to be 25%. Then `COc1cccc(CN2CC(=O)N(c3ccccc3C)CC2C)c1OC` (configuration not stated), with 38.5%. To `Cn1nc2c(cc1=O)CN(CC1CCCCO1)CC2` (configuration not stated) belongs 104%; to `Cc1nc([C@@H]2C[C@@H]3CCN(C(=O)c4ccsc4)C[C@H]3O2)no1`, 0%; to `Cc1nc([C@H]2C[C@H]3CN(C(=O)c4cc(C)c(C)s4)CC[C@@H]3O2)no1`, 20.6%. As for `O=C1CO[C@H]2CN(S(=O)(=O)c3ccccc3)C[C@H]2N1Cc1ccccc1`, the Percent Effect turned out to be 25%.

Turning to `Cc1cc(C(=O)N2C[C@@H]3COC[C@]3(CN(C)C)C2)sc1C`, the Percent Effect amounted to -39.3%. Then `Cc1cc(C)n(CC(=O)N2C[C@@H]3CC[C@H](C2)N(CC2CCC2)C3)c(=O)n1`, with 57.1%. Then `CC(C)[C@H](NC(=O)N1CCC(Cc2ccccc2)CC1)C(=O)O`, with -2.5%; and `CN(c1cccnn1)[C@@H]1CC[C@@H]2CN(Cc3cccc(C(=O)O)c3)C[C@@H]21`, with 5.63%; and `O=C(c1nc2c(s1)CCCN2CC1CC1)N1CCCC1`, with 40%.

For the compound `O=c1[nH]c2cc3c(cc2cc1CN1CCCC1c1ccccn1)OCO3` (configuration not stated), the Percent Effect stood at 14.5%.

For the compound `CNC(=O)[C@@H]1CC[C@@H]2[C@@H](CCN2C(=O)N(C)C)O1`, the Percent Effect stood at 0%.

For `Cc1nn(CCC#N)c(C)c1[C@@H]1C=C[C@@H](NCc2ccc(F)cc2)C1`, the Percent Effect is 25%. With `Cn1nc2c(cc1=O)CN(CC(=O)Nc1nccs1)CC2`, the Percent Effect stood at 48.2%. Then `Cn1cccc(NC(=O)NCCOCc2ccccc2)c1=O`, with 22%.

On to `CCn1nc2c(cc1=O)CN(Cc1nnc(C3CC3)o1)CC2`, for which the Percent Effect is 22.6%.

On to `CC(NC(=O)c1coc(COc2cccc(F)c2)n1)c1nnc(N)s1` (configuration not stated), for which the Percent Effect came out at 54%.

For `COc1cccc(OCC(=O)Nc2cc(C)cnc2OC)c1`, the Percent Effect was -3.17%. Then `Cc1ccc(CN2CC[C@H]3[C@@H]2CCC(=O)N3CCN2CCCC2)s1`, with 5.11%; and `O=C(NCc1ccco1)[C@@H]1CC[C@@H]2[C@@H](CCN2Cc2ccc(F)cc2)O1`, with 69.9%. Then `CSc1ccccc1C(=O)N1C[C@H]2CC[C@@H]1CN(C(=O)C1CCC1)C2`, with 14.5%; and `O=C(c1ccoc1)N1CC[C@H]2OCC[C@@]2(COc2ncccc2F)C1`, with 24.5%. Then `CC(C(=O)NCc1ccc(N2CCNC(=O)C2)cc1)c1cccs1` (configuration not stated), with 20.9%; and `COC(=O)c1ccc(CNC(=O)Nc2ccc(=O)n(C)c2)cc1`, with 120%. For `Cc1cc(-c2cnc(C)nc2CN(C)C(=O)c2ccccn2)on1`, the Percent Effect is 2.07%.

Regarding `Cc1cc(CN2CCc3nn(C)c(=O)cc3C2)on1`, the Percent Effect stood at 103%. To `Cn1ccc2c(-c3cc(N4CCOCC4)ncn3)ccnc21` belongs 9.52%; to `CN(CCOCC1CC1)C(=O)Cn1cccc(C(F)(F)F)c1=O`, 15.4%; to `CN(Cc1ccsc1)C(=O)Nc1ccc(S(C)(=O)=O)cc1`, 11.9%. For `COc1ccccc1C1(CNCc2cccc(C#N)c2)CCOCC1`, the Percent Effect turned out to be 49.5%. Then `CS(=O)(=O)c1ccc(OCCCN2CCc3cncnc3C2)cc1`, with 12.5%. Consider `O=C(NCC1CC1)[C@H]1C[C@@H]2CN(S(=O)(=O)Cc3ccccc3)C[C@H]1O2`, for which the Percent Effect is -0.73%. For `Cn1cccc(NC(=O)N2CCC(CSc3ccccc3)C2)c1=O` (configuration not stated), the Percent Effect was found to be 78.1%.

With `CC(C)c1ncc2c(n1)CN(Cc1nnc(Cc3ccccc3)o1)CC2`, the Percent Effect is 33%.

As to `CC(=O)N1C[C@@H]2CC[C@H](C1)N(Cc1ccc(Cn3cccn3)cc1)C2`, the Percent Effect came out at 14.2%.

Turning to `CN1CCN(Cc2nnc(C3CCN(C4CCCCC4)CC3)n2C)CC1`, the Percent Effect was 13.2%.

Regarding `COc1ccccc1C1CC(=O)Nc2c1c(=O)[nH]n2C1CCCC1` (configuration not stated), the Percent Effect is 14.3%. Then `O=C(C1CCCC1)N1C[C@@H]2CCN(c3cnccn3)C[C@@H]2C1`, with 30.3%. To `Cn1cc(C(=O)Nc2cccc(F)c2)ccc1=O` belongs 26.5%; to `Cc1ccc2[nH]c(CO[C@H]3CN(c4ccc(C#N)cn4)C[C@H]3F)nc2c1`, 69.4%; to `CC(C)c1nc2cc(NC(=O)Cn3ccc(=O)[nH]c3=O)ccc2o1`, 14%. Regarding `O=C(NC[C@]12COC[C@H]1CN(Cc1nccs1)C2)c1ccccc1`, the Percent Effect came to 17.5%.

Consider `O=C(c1cscn1)N1C[C@H](OCc2cccnc2)[C@H]2COC[C@H]21`, for which the Percent Effect was determined as 9.72%. To `O=C(Nc1cccnc1)C1Cc2nc(-c3ccsc3)sc2N1CC1CC1` (configuration not stated) belongs 62.5%.

As to `Cc1ccc(C)n1-c1ccc(C(=O)NCCNc2ncccn2)cc1`, the Percent Effect turned out to be 53%.

These data come from ChEMBL document CHEMBL3988442, “University of Dundee, Small-Polar-MMV Screening Library” (2021).
